TNAP act DEA = human TNAP activation, intermediate phosphate acceptor; purified TNAP, CDP-star luminescence, 100 mM DEA, 30 min; active compounds read high; scale: 0 levamisole-inhibited, 1 vehicle-only enzyme; activation factor at 20 µM; AID 813; 64,000 tested, under 10 active;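 active = activation factor of at least 2 at 20 µM, relative to controls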
Target sequence (P05186 whole entry, looked up): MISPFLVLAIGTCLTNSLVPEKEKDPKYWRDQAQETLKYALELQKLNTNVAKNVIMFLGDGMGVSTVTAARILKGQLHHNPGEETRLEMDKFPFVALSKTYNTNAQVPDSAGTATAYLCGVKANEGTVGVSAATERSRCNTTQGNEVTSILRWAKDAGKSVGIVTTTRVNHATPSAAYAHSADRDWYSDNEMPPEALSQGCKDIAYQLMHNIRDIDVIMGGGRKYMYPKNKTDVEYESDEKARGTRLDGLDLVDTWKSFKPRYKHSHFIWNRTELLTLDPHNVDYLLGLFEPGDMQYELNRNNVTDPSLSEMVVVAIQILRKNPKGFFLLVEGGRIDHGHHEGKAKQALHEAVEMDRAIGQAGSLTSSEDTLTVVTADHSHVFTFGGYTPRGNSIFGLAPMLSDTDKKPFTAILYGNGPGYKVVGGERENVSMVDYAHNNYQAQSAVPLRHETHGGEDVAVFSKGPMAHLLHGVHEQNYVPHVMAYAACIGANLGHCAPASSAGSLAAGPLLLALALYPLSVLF
MT1-MMP txn act = activates MT1-MMP transcription; HT1080 MT1-MMP promoter luciferase reporter, luminescence, overnight; active compounds read high; activation factor at 10 µM; 86,000 tested, 0.16% active;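 active = activation factor of at least 2 for MT1-MMP transcription at 10 µM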
HePTP inh = inhibitors of human HePTP phosphatase; P35236; recombinant HePTP phosphatase activity, OD absorbance; inhibition, % at 20 µM; 110,000 tested, 0.64% active; in the data active = inhibition above about 50%;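 note: plate controls were vehicle for no effect and reference inhibitor for full effect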
Smad3 FoxH1 inh = Smad3 (human) transcription factor binding inhibition; AID 630; inhibition, % at 25 µM; 88,000 tested, 0.29% active; P84022; TR-FRET Smad3/Dy647-FoxH1 peptide binding, europium anti-His;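 active = compounds that reduce the energy-transfer binding signal between the protein and its labelled peptide by more than half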;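 note: 0% = Smad3 plus labelled peptide maximal FRET and 100% = peptide-only background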
Ec RNAP inh = inhibitors of Escherichia coli RNA polymerase; P0A8V2; E. coli RNA polymerase, fluorescence transcription assay; inhibition, %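 (tested at 10 µM)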; 62,000 tested, 0.2% active; AID 559; in the data active = inhibition above about 20%;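 note: 0% = enzyme without compound and 100% = no enzyme blank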
* hit, by the source's call; . = no result shown; ! = not confirmed by another sample; [ ] = dose if it differs, or a comment. A selection: hits, their analogues and other compounds. The true share with any hit is near 0.8%.

SMILES | TNAP act DEA | MT1-MMP txn act | HePTP inh | Smad3 FoxH1 inh | Ec RNAP inh
O=C(CCSCCc1ccccn1)Nc1ccccn1 | 0.9 | 1.2 | 0 | -1 | 4
CC(C)N(Cc1nc(-c2ccccc2)no1)C(=O)CN(C)S(=O)(=O)c1ccc(Br)cc1 | . | 1.3 | . | 3 | .
O=C(Nc1ccc2c(c1)OCO2)Nc1ccc(Cl)cc1Cl | . | 1.5 | . | 1 | .
CC1CCCCN1C(=O)CSc1nnc(CSc2ncccn2)n1C (centres undefined) | . | 1.2 | . | 73* | .
Cc1cccc(OCC(=O)N2CCC(c3ccccc3)C2)c1 (centres undefined) | 0.8 | 1.3 | -2 | 9 | -5
Cc1c(NC(=O)C23CC4CC(CC(C)(C4)C2)C3)c(=O)n(-c2ccccc2)n1C | 0.9 | 2* | 7 | 3 | 9
Cc1cc(-c2ccccc2)c2nncn2n1 | 1 | 1 | 78*! | -2 | 13
CC(=O)[C@@]1(N=Nc2ccc(S(N)(=O)=O)cc2)CCOC1=O | . | . | . | 52* | .
COc1ccccc1N1C(=O)C(=Cc2cccn2C)C(=O)NC1=S | . | . | 102* | . | .
O=C(Nc1ccc(OC(F)(F)F)cc1)c1ccc(Br)o1 | . | . | 3 | . | .
COc1cc(/C=C2/SC(=S)NC2=O)cc(Cl)c1OCc1cccc2ccccc12 | . | . | 102* | . | .
O=C1N=C(N=Nc2c(O)[nH]c3ccccc23)S/C1=C/c1ccc(Br)cc1 | . | . | 103* | . | .
Cc1cc(C)cc(NC(=O)c2ccccc2Cl)c1 | . | . | -1 | . | .
O=C(CN(c1ccc(Br)cc1)S(=O)(=O)c1ccccc1)N1CCc2ccccc2C1 | . | . | -2 | . | .
Cc1cc(C(=O)O)ccc1-n1c(C)ccc1C | 0.7 | 1.2 | 104* | 3 | 10
COc1cc(C=O)ccc1OCCN1CCOCC1 | . | . | 103* | . | .
O=C1C(=Cc2ccc(Sc3ccccc3)o2)C(=O)c2ccccc21 | . | . | 16 | . | .
CC(=O)NC1=NC(=O)/C(=C\c2ccc(C)o2)S1 | . | . | 3 | . | .
O=C(Nc1cccc(-c2cn3ccccc3n2)c1)c1cccc(Br)c1 | . | . | 18 | . | .
C=CCN1C(=O)/C(=C\c2cc(C)n(-c3ccc(C)cc3)c2C)C(=O)NC1=S | . | . | 2 | . | .
COc1ccc(NC(=O)C(=O)NCc2ccco2)cc1OC | . | . | 3 | . | .
COc1ccc(C(N)=O)cc1NC(=O)C(C)Oc1ccccc1 (centres undefined) | . | . | -8 | . | .
CC(=O)N(c1ccc(N(C(C)=O)S(=O)(=O)c2cccs2)cc1)S(=O)(=O)c1cccs1 | 0.9 | 1 | 3 | 10 | 24*
Cc1ccc(C2=NN3C(C2)c2ccccc2OC32C(=O)Nc3ccccc32)cc1 (centres undefined) | . | 2* | . | -1 | .
N#Cc1c(/N=C/c2cccs2)sc2c1CCCCC2 | 0.8 | 0.3 | -5 | 6 | 6
SMILES | TNAP act DEA | MT1-MMP txn act | HePTP inh | Smad3 FoxH1 inh | Ec RNAP inh
O=C(C1Cc2ccccc2CN1S(=O)(=O)c1ccc(F)cc1)N1CCOCC1 (centres undefined) | . | 1.2 | . | 3 | .
CC(=O)O[C@H]1CC[C@@]2(C)C(=CC[C@@H]3[C@H]4CC[C@@H]([C@H](C)C(=O)O)[C@]4(C)CC[C@H]32)C1 | . | . | . | 52* | .
CC(C)(C)C1CCc2c(sc(NC(=O)c3ccc(Br)cc3)c2C(N)=O)C1 (centres undefined) | . | . | 8 | . | .
COc1ccc(N2C(=O)/C(=C/c3ccc(I)o3)SC2=S)cc1 | . | . | 15 | . | .
Cc1cc(Cl)c2cc(C(=O)O)ccc2n1 | . | . | 0 | . | .
O=C(Nc1ccc(Cl)cc1)Nc1ccc2c(c1)OCCO2 | . | . | 105* | . | .
N#C/C(=C/c1ccc(O)c([N+](=O)[O-])c1)C(=O)Nc1cccc(Br)c1 | . | . | 102* | . | .
CCCCC(CC)CNC(=O)C1C2C=CC(C2)C1C(=O)O (centres undefined) | . | 2.1* | . | -11 | .
COc1ccc(OC)c(NC(=O)c2ccc(C(=O)O)cc2C(=O)O)c1 | . | . | 5 | . | .
O=C1N=C(N2CCOCC2)S/C1=C/c1ccc(Cl)cc1 | . | . | 102* | . | .
CCc1ccccc1NC(=O)N1CCC(NC(=O)C(Cc2ccc(OC)c(OC)c2)NC(C)=O)CC1 (centres undefined) | . | 1.2 | . | -11 | .
Cc1cc(=O)c2n(Cc3ccccc3Cl)nc[n+]2[nH]1 | 0.9 | 1.3 | 7 | -2 | 57*
NS(=O)(=O)c1ccc(NC(=O)c2ccccc2Cl)cc1 | . | 1.1 | . | 1 | .
